From PubChem BioAssay
DRD3 agonist: agonists of human D3 dopamine receptor; P35462; D3R DiscoveRx beta-arrestin cells, luminescence, 90 min; max activation, %; 0.58% of 410,000 active; in the data active = max activation above about 30%; note: 0% is about no effect
Target sequence (P35462 whole entry, looked up): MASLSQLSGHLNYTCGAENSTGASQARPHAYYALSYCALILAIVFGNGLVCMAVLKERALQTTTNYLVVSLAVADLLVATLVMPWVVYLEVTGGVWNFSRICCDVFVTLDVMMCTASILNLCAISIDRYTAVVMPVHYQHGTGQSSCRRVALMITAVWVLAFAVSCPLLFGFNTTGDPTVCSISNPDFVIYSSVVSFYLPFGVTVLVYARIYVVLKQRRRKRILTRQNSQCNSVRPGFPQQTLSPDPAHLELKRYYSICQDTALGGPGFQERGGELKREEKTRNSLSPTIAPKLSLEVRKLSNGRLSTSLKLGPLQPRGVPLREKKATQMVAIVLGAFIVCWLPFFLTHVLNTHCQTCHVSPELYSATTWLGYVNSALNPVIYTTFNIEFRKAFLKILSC
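Agonist-mode cell screen: cells plated at 1500/well and incubated overnight at 37 °C, then exposed to library compounds for 90 min at 37 °C. Detection reagent was added for 30–60 min at room temperature, and luminescence was read.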
D3 antag: D3 dopamine receptor (human) antagonism. D3R cells, DiscoveRx beta-arrestin luminescence, antagonist mode; active compounds read low. 2.5% of 360,000 active. max response, negative = inhibition, %; in the data active = max response below about -50%; inconclusive = no clear call, values can overlap the other calls; note: % is set by controls: 0 for no effect and ±100 for the full control effect
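Cells plated overnight at 1500 cells/well, then exposed to library compounds with dopamine controls for 90 minutes at 37 degrees C. DiscoveRx reagent added for 30–60 minutes at room temperature; luminescence read, quantitative HTS format.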
a7 integrin act: activates integrin-mediated alleviation for muscular dystrophy; alpha7betagal myoblasts, beta-gal FDG fluorescence, 48 h; Potency, µM (highest dose often 38.3 µM), for inactives: top-dose activation, hits mostly activators; 0.064% of 350,000 active; active = well fitted activation curve with a large enough effect; inconclusive = small, poorly fitted or top-dose-only effect; inactive = no such curve, though single readings can be large or run the other way;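 note: potency is the fitted concentration of half-maximal effect; 100% = response of the positive control SU9516; nearly all actives have a fitted effect of over 60% in size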
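Alpha7betagal+/- myoblasts (passage 13) were plated 16-24 hr, then exposed to compounds (1:260 dilution of DMSO stock) for 48 hours at 37C. After MPER lysis, β-galactosidase reporter activity was read as FDG fluorescence (ex 480/em 540) after 30 minutes.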
* hit, by the source's call; ? = inconclusive; · = not tested or not shown; [ ] = another dose, or the depositor's remark. A selection: hits, their analogues and other compounds. The true share with any hit is near 2.9%.

SMILES | DRD3 agonist | D3 antag | a7 integrin act
CCn1nc(C)c(Br)c1-c1nc(-c2ccc(C)cc2)no1 | 34.5* | 38.9 | 10.4%
CC1CCCN(c2ccc(C(=O)NCc3ccco3)cc2[N+](=O)[O-])C1 (stereo unspecified) | -11.8 | -23.3 | -4.9%
Cc1csc2ncnc(N3CCN(C(=S)Nc4ccc(F)cc4F)CC3)c12 | 40.7* | 19.3 | -17.5%
CSc1ccccc1C(=O)NCC(c1ccco1)N1CCCCC1 (stereo unspecified) | -8.8 | 6.5 | -13.0%
COc1cc(-c2cc(C(=O)OCC(=O)NC3CC3)c3ccccc3n2)cc(OC)c1OC | 32.5* | 58.4 | -12.7%
CC(C)c1ccc(/C=N/NC(=O)CC(=O)NCc2ccccc2)cc1 | -2.0 | 6.1 | -34.7%
CC1(C)CC(=O)C2=C(C1)OC(N)=C(C#N)C2c1cccc(OC(=O)c2ccco2)c1 (stereo unspecified) | -1.1 | -90.4* | -17.9%
COc1cccc(C(C)(O)c2nc(/C=C/c3ccccc3)cs2)c1 (stereo unspecified) | -13.5 | -60.6* | ·
CCNC(=O)COC(=O)c1cc(-c2ccco2)nc2ccccc12 | 11.4 | -20.6 | 5.62µM*
Cc1ccc(-c2csc3ncnc(Sc4nnc(CN5CCCCCC5=O)o4)c23)cc1 | -3.0 | -68.7* | -68.8%
Cc1ccccc1NC(=O)c1ccc(F)c(S(=O)(=O)N2CCc3ccccc3C2)c1 | 1.6 | · | ·
Cn1cccc1C(=O)NC(=O)COC(=O)c1ccc(S(C)(=O)=O)c([N+](=O)[O-])c1 | -12.6 | -76.7* | -55.9%
CN1CCN(c2ccc(CNS(=O)(=O)c3ccc(F)cc3Cl)cc2)CC1 | -17.3 | -29.1 | 8.1%
Cc1c(C#N)c(O)n(CCO)c(=O)c1N=Nc1ccc2c(c1)COC2=O | -45.9 | -58.8* | 2.6%
COc1cc(C(=O)OCCCN2CCOCC2)ccc1O | -11.5 | -16.1 | -36.1%
O=C(Cn1cc(COc2ccc(-n3cccc3)cc2)nn1)NS(=O)(=O)c1ccccc1C(F)(F)F | 5.6 | -29.1 | ·
N#Cc1ccc(C(=O)NC(=S)NC2CCCCC2)cc1 | -4.3 | -55.0* | 0.0%
CCOc1c(O)ccc(/C=C2\SC(=S)NC2=O)c1[N+](=O)[O-] | -0.8 | -15.4 | ?
O=C(O)c1ccc(NC2=C(Cl)C(=O)c3ccccc3C2=O)cc1 | -23.1 | ? | ?
Cc1ccc(S(=O)(=O)NCC2NCCc3ccccc32)cc1 (stereo unspecified) | -15.9 | ? | 6.4%
CCN(c1ccccc1)S(=O)(=O)c1ccc(Cl)c(C(=O)NC2CCN(Cc3ccccc3)CC2)c1 | -26.1 | ? | -23.2%
Nc1cccc(NC(=O)c2cccs2)c1 | 0.5 | 17.7 | 0.5%
NC(=O)c1ccccc1OCC(=O)NS(=O)(=O)c1ccccc1 | -1.8 | -65.5* | 9.3%
Cc1nnc(SCC(=O)N/N=C/c2cc(Cl)c(O)c(Cl)c2)s1 | 1.7 | 21.4 | 14.8%
CC1CCN(S(=O)(=O)c2ccc3c(c2)c(=O)c(C(=O)N2CCOCC2)cn3C)CC1 | 1.5 | 4.1 | -0.3%
SMILES | DRD3 agonist | D3 antag | a7 integrin act
CC1CCC/C(=C\c2ccc(O)cc2)C1=O (stereo unspecified) | -9.2 | -11.0 | -51.7%
CC[N+](C)(C)CC/C=C1/c2ccccc2Sc2ccc(Cl)cc21 | -9.9 | -8.1 | 15.5%
CCOc1ccc(C2C3=C(Nc4nc(N)[nH]c(=O)c42)c2ccccc2C3=O)cc1 (stereo unspecified) | 4.7 | 9.9 | -0.5%
CCC(CC)=NNc1ccc(S(N)(=O)=O)cc1[N+](=O)[O-] | 0.3 | -12.5 | -5.9%
COc1ccc(C2=NOC(C(=O)NCC(C)C)C2)cc1 (stereo unspecified) | -2.0 | -89.7* | 5.1%[7.66 µM]
Cc1ccc(-n2ncc(C(=O)NCc3cccs3)c2C2CCN(C(=O)OC(C)(C)C)CC2)c(C)c1 | 1.8 | · | ·
O=C(c1cc(F)c(F)c(F)c1F)N1CCN(Cc2ccc3c(c2)OCO3)CC1 | -2.9 | 8.6 | -21.2%
O=C(NC1CC1)C1=C[C@H](c2c[nH]c3ccccc23)C[C@H](OCCCCO)O1 | -14.7 | -0.5 | -13.5%
CCCn1c(=S)[nH]c2cc(C(=O)N3CCN(c4ccccc4)CC3)ccc2c1=O | 8.4 | 6.8 | 5.7%
CC1CCN(C(=O)c2[nH]cnc2C(=O)N[C@H](C)c2ccccc2)CC1 | -8.7 | -20.6 | 31.5%
COc1ccc(NC(=O)c2ccc(NC(=O)CN3CCN(c4ccc(O)cc4)CC3)cc2)cc1 | 81.8* | 7.9 | -30.8%
CC(C)CCNC(=O)C1CCN(S(=O)(=O)c2cccc3nsnc23)CC1 | -8.2 | · | ·
Cc1ccc(CNC(=O)c2ccc([N+](=O)[O-])o2)cc1 | 4.3 | -20.5 | -61.0%
CN1CCN(C(=O)C2=C[C@@H](c3csc4ccccc34)C[C@@H](OCc3ccc(CO)cc3)O2)CC1 | -45.2 | -72.1* | -5.1%
O=c1c(S(=O)(=O)c2ccccc2)cn(Cc2cccc(F)c2)c2cc(N3CCOCC3)c(F)cc12 | 6.0 | · | ·
Cc1cc(C)cc(Nc2nc3c(S(=O)(=O)c4cccc(Cl)c4)nnn3c3ccsc23)c1 | 53.8* | · | ·
COc1ccc2cc([C@@H](C)C(=O)O)ccc2c1 | -12.6 | -28.1 | ·
CCCC(=O)NC(c1ccc(Cl)cc1)c1ccc2cccnc2c1O (stereo unspecified) | 20.1 | 6.6 | -13.1%
Cc1ccc(S(=O)(=O)NC(CC(C)C)C(=O)N2CC(C)OC(C)C2)cc1 (stereo unspecified) | 11.5 | 11.0 | 20.7%
Cn1nc(-c2ccccc2F)c2cc(C(=O)N3CCN(c4ccccc4F)CC3)sc21 | 50.7* | · | ·
O=C1CC(c2ccc(Cl)cc2)CC(=O)C1CS(=O)(=O)c1ccccc1 (stereo unspecified) | -12.9 | ? | 17.6%
COc1ccc(NC(=O)CCCNC(=O)c2ccc(Cl)cc2)cc1S(=O)(=O)N1CCCCC1 | 5.4 | -0.3 | 12.0%
CC(=O)O[C@H]1CC[C@H]2[C@@H]3CCc4cc(O)ccc4[C@H]3CC[C@]12C | 0.0 | 8.9 | ·
COc1ccc(C)c(NC(=O)C2CC(=O)NC3=C2C(=O)CCC3)c1 (stereo unspecified) | -5.3 | -8.7 | 1.2%
O=C(COc1ccccc1)Nc1ccc(S(=O)(=O)N2CCOCC2)cc1 | -7.0 | -11.0 | 7.9%
SMILES | DRD3 agonist | D3 antag | a7 integrin act
CCOCCCNC(=O)C(c1ccccc1)N(Cc1cccs1)C(=O)CNC(C)=O (stereo unspecified) | -3.0 | -1.7 | -12.7%
O=C(COc1ccccc1Cl)NCCNC(=O)c1ccccn1 | 7.1 | 11.5 | -19.7%
Cc1nn(-c2ccccc2)c(C)c1NC(=O)COc1ccc2ccccc2c1 | 31.3* | 20.7 | -20.2%[7.66 µM]
Cc1oc(-c2ccc(C(=O)NCc3ccccc3F)cc2)nc1COc1ccccc1 | 33.9* | · | ·
COc1cc(CN2CCCC(C)C2)cc([N+](=O)[O-])c1O (stereo unspecified) | -22.5 | ? | 0.9%
O=C(N/N=C/c1cccc([N+](=O)[O-])c1)c1ccc2nc[nH]c2c1 | -7.7 | ? | -7.4%
COc1ccc(-c2oc3c(c2C(=O)OCCCO)C(OCCO)CCC3)cc1 (stereo unspecified) | 13.2 | -11.7 | ·
COc1ccccc1C(=O)OCCNC(=O)Cn1cnc2c1c(=O)n(C)c(=O)n2C | -4.7 | 14.7 | -25.6%
COc1cc(C(=O)N2CCC(C(N)=O)CC2)ccc1OCc1c(C)noc1C | -3.6 | -20.3 | 20.4%
O=C(NCCCN1CCN(c2cccc(Cl)c2)CC1)c1nc(-c2ccncc2)no1 | 3.2 | -63.6* | -26.2%
COc1ccc(CCNC(=O)C2CC(c3cc(C(F)(F)F)cc(C(F)(F)F)c3)=NO2)cc1 (stereo unspecified) | 32.9* | 4.6 | 14.0%
O=c1c2ccccc2ncn1CCCSc1ccc(Cl)cc1 | 0.3 | 10.8 | -8.4%
C=CCN1[C@@H](Cc2ccccc2)COCCS1(=O)=O | -25.4 | -50.1* | 10.1%
COCCCNC(=O)N1c2ccccc2Sc2ccccc21 | 1.9 | 1.1 | 3.1%
